Source: PubChem BioAssay (NCI)
The panel holds about 79,000 compounds, 15% with a hit somewhere; the sample as a whole holds those more often. Calls of active or inactive are those of the source. Cut-off read from the data, not from the text of the source: active = growth inhibition above about 70%; inactive = the rest.

What was measured:
[1] = NCI Yeast Anticancer Drug Screen. Data for the rad50 strain (AID 155);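 note: 0% = growth of vehicle-only cultures of the same strain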; conditions: S. cerevisiae rad50 strain growth inhibition, active compounds read high
Method in brief: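 Genetically altered yeast (DNA repair pathway); compound treatment; growth inhibition vs vehicle ctrl.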

[2] = NCI Yeast Anticancer Drug Screen. Data for the mec2-1 strain (AID 157); conditions: S. cerevisiae mec2-1 strain, active compounds read high
Method in brief: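 Readout is yeast growth inhibition, normalised to vehicle-treated controls, in the mec2-1 strain exposed to compound.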

[3] = NCI Yeast Anticancer Drug Screen. Data for the sgs1 mgt1 strain (AID 161);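 note: 0% = growth of cultures given vehicle only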; conditions: S. cerevisiae sgs1 mgt1 strain, active compounds read high
Method in brief: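 Yeast cells carrying a defined DNA-repair defect were exposed to test compounds. Growth inhibition was measured relative to vehicle-treated controls.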

[4] = NCI Yeast Anticancer Drug Screen. Data for the cln2 rad14 strain (AID 165);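 note: 0% = growth equal to vehicle treated cultures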; conditions: S. cerevisiae cln2 rad14 strain, active compounds read high
Method in brief: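 Relative to vehicle controls, growth inhibition of compound-treated cln2 rad14 yeast was recorded.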

[5] = NCI Yeast Anticancer Drug Screen. Data for the bub3 strain (AID 167); conditions: S. cerevisiae bub3 mutant strain, active compounds read high
Method in brief: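 Yeast carrying a defined mutation is treated with each compound, and growth is compared with that of vehicle-exposed cells to give inhibition.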

[6] = NCI Yeast Anticancer Drug Screen. Data for the mlh1 rad18 strain (AID 175); conditions: S. cerevisiae mlh1 rad18 strain growth inhibition, active compounds read high
Method in brief: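 Test agents were incubated with a yeast strain of defined genotype (DNA damage repair defect). Inhibition of growth was derived by comparison with vehicle-exposed cultures.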

[7] = at 5.0 µM (retest, dose inferred, filed as 0.5)
[8] = at 50.0 µM (retest, dose inferred, filed as 5.0)

Measured: growth inhibition

COc1cc2c(cc1O)CCCCC2
inactive: [1]; [7] 4% | [1]; [8] 4% | [1]; at 50.0 µM 41.1% | [2]; [7] 3% | [2]; [8] -2% | [2]; at 50.0 µM -29.2% | [3]; [7] 1% | [3]; [8] 8% | [3]; at 50.0 µM 6.9% | [4]; [7] -2% | [4]; [8] -7% | [4]; at 50.0 µM 0% | [5]; [7] -4% | [5]; [8] 0% | [5]; at 50.0 µM -7.5% | [6]; [7] -3% | [6]; [8] 3% | [6]; at 50.0 µM 43%

CC1=NN(C(=O)c2ccncc2)C(=O)C1N=Nc1ccc(C)c([N+](=O)[O-])c1 (stereo not given)
active: [3]; [8] 94% | [3]; at 50.0 µM 88.8%
inactive: [1]; [7] 10% | [1]; [8] 61% | [1]; at 50.0 µM 47.5% | [2]; [7] 2% | [2]; [8] 28% | [2]; at 50.0 µM 19.4% | [3]; [7] 29% | [4]; [7] 6% | [4]; [8] 24% | [4]; at 50.0 µM -14.6% | [5]; [7] 1% | [5]; [8] 18% | [5]; at 50.0 µM 3.65% | [6]; [7] 12% | [6]; [8] 69% | [6]; at 50.0 µM 20.4%

O=NN(CCCl)C(=O)Nc1cc(Cl)ccc1O
inactive: [1]; [7] -8% | [1]; [8] 57% | [2]; [7] -8% | [2]; [8] 30% | [2]; at 50.0 µM 36.1% | [3]; [7] -5% | [3]; [8] 46% | [4]; [7] -3% | [4]; [8] 13% | [4]; at 50.0 µM 8.45% | [5]; [7] -21% | [5]; [8] -16% | [5]; at 50.0 µM 37.1% | [6]; [7] 5%
active: [1]; at 50.0 µM 86.2% | [3]; at 50.0 µM 72.5% | [6]; [8] 81% | [6]; at 50.0 µM 90.1%

COc1ccc(/C(=C/CN2CCC3CCC(C3)C2)c2ccccc2)cc1 (stereo not given)
inactive: [1]; [7] -3% | [1]; [8] -17% | [1]; at 50.0 µM 40.9% | [2]; [7] 5% | [2]; [8] -11% | [2]; at 50.0 µM 14.6% | [3]; [7] -31% | [3]; [8] -27% | [3]; at 50.0 µM 50.8% | [4]; [7] -6% | [4]; [8] -19% | [4]; at 50.0 µM 12.9% | [5]; [7] -3% | [5]; [8] 11% | [5]; at 50.0 µM 17.6% | [6]; [7] -13% | [6]; [8] -34% | [6]; at 50.0 µM 12.7%

Cc1cccc[n+]1CC(=O)c1cccc(O)c1
inactive: [1]; [7] 1% | [1]; [8] -2% | [1]; at 50.0 µM -11.1% | [2]; [7] -2% | [2]; [8] 4% | [2]; at 50.0 µM -3.5% | [3]; [7] 0% | [3]; [8] -2% | [3]; at 50.0 µM -7.45% | [4]; [7] 4% | [4]; [8] -4% | [4]; at 50.0 µM 36.6% | [5]; [7] 1% | [5]; [8] -3% | [5]; at 50.0 µM -13.6% | [6]; [7] -2% | [6]; [8] -4% | [6]; at 50.0 µM 7.25%

CC(=O)OC1SC(C)(C)n2c1nc1ccccc1c2=O (stereo not given)
active: [6]; at 50.0 µM 72%
inactive: [1]; [7] 1% | [1]; [8] 56% | [1]; at 50.0 µM 44.1% | [2]; [7] -5% | [2]; [8] 53% | [2]; at 50.0 µM 23.7% | [3]; [7] 6% | [3]; [8] 51% | [3]; at 50.0 µM 41% | [4]; [7] -8% | [4]; [8] 43% | [4]; at 50.0 µM 69.4% | [5]; [7] 1% | [5]; [8] 39% | [5]; at 50.0 µM 18.8% | [6]; [7] 2% | [6]; [8] 50%

O=NNc1nc(-c2ccccn2)nc2ccccc12
inactive: [1]; [7] -7% | [2]; [7] 7% | [3]; [7] -4% | [4]; [7] -2% | [4]; at 50.0 µM 41.2% | [5]; [7] -14% | [5]; at 50.0 µM 19.9% | [6]; [7] 1%
active: [1]; [8] 96% | [1]; at 50.0 µM 96.5% | [2]; [8] 99% | [2]; at 50.0 µM 97.9% | [3]; [8] 97% | [3]; at 50.0 µM 98.2% | [4]; [8] 92% | [5]; [8] 98% | [6]; [8] 99% | [6]; at 50.0 µM 98.5%

OCC1OC(NC(=S)NCSCCC(F)(F)C(F)(F)C(F)(F)C(F)(F)C(F)(F)C(F)(F)F)C(O)C(O)C1O (stereo not given)
active: [1]; at 50.0 µM 80.8% | [2]; at 50.0 µM 93.5% | [3]; at 50.0 µM 93.6% | [5]; at 50.0 µM 95.1% | [6]; at 50.0 µM 92.3%
inactive: [1]; [7] 17% | [1]; [8] -21% | [2]; [7] 7% | [2]; [8] 19% | [3]; [7] 36% | [3]; [8] 36% | [4]; [7] 22% | [4]; [8] 37% | [4]; at 50.0 µM 66.4% | [5]; [7] 7% | [5]; [8] -8% | [6]; [7] 22% | [6]; [8] -3%

COc1ccc(C2CC(c3c(O)ccc4ccccc34)=NN2)cc1OC (stereo not given)
inactive: [1]; [7] -4% | [2]; [7] -3% | [3]; [7] -6% | [4]; [7] -11% | [5]; [7] 8% | [6]; [7] -1%
active: [1]; [8] 97% | [1]; at 50.0 µM 89.2% | [2]; [8] 97% | [2]; at 50.0 µM 91.8% | [3]; [8] 97% | [3]; at 50.0 µM 90.4% | [4]; [8] 97% | [4]; at 50.0 µM 90.2% | [5]; [8] 96% | [5]; at 50.0 µM 90.5% | [6]; [8] 97% | [6]; at 50.0 µM 89.7%

O=C(O)/C=C/C(=O)c1ccc(O)cc1
inactive: [1]; [7] 25% | [2]; [7] 9% | [3]; [7] 28% | [4]; [7] 7% | [5]; [7] 5% | [6]; [7] 32%
active: [1]; [8] 97% | [1]; at 50.0 µM 95.7% | [2]; [8] 94% | [2]; at 50.0 µM 95.8% | [3]; [8] 93% | [3]; at 50.0 µM 94.6% | [4]; [8] 91% | [4]; at 50.0 µM 91.3% | [5]; [8] 95% | [5]; at 50.0 µM 92% | [6]; [8] 98% | [6]; at 50.0 µM 96%
